Assay results taken from PubChem BioAssay AID1851 (National Center for Advancing Translational Sciences (NCATS), 2009).
Hit rate of the full screen: of about 16,000 compounds, about 5,800 (36%) were called active. Not shown: some 23% with an inconclusive outcome. The call rests on the fitted dose curve; in most records, active means well fitted curve in the direction sought with a large enough effect; inconclusive means small, poorly fitted or top-dose-only effect, or effect the other way; inactive means no such curve, though single readings can be large or run the other way. This is one part of the list. Peptide text beside a SMILES is read from it.

Molecular target: Cytochrome P450 2C19 (Homo sapiens) (UniProt P33261)
Sequence (P33261 whole entry, looked up): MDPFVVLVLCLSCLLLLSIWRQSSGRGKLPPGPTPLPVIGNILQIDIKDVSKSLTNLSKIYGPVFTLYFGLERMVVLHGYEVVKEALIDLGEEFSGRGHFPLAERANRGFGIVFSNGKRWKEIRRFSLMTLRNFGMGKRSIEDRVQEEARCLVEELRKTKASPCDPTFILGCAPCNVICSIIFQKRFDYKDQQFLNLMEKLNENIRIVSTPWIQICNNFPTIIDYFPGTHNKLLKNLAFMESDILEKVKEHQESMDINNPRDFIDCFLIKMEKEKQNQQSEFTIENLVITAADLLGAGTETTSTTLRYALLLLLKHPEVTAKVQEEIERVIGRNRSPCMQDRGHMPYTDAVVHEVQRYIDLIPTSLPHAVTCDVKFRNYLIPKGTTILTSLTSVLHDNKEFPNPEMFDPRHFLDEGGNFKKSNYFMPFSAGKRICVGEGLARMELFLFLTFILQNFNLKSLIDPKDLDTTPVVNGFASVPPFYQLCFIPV
Assay: Cytochrome panel assay with activity outcomes
Details: recombinant CYP, pro-luciferin dealkylation, luminescence, p450-cyp2c19; series mostly up to 57.1 µM; activity, negative = inhibition: at the top concentration
On the % scale 0 is the no-effect control and ±100 the full control effect.

Compound | AC50 | activity, negative = inhibition
COC(=O)N1CCC2(CCCN(C(=O)Nc3ccc(OC)cc3)C2)CC1 |  | -38.2% (inactive)
Cc1nc(SCC(=O)c2cc3ccccc3oc2=O)c(C#N)c(C)c1C(=O)Nc1ccccc1 |  | 7.27% (inactive)
C=CC[C@@H]1C=C[C@H](ON=C(C)C)[C@H](CO)O1 |  | -4.34% [at 11.4 µM] (inactive)
N[C@@H](Cc1cccc([N+](=O)[O-])c1)C(=O)O |  | -6.46% [at 11.4 µM] (inactive)
COc1cccc(Nc2ncc3nc(-c4cn(C)c5ccccc45)c(=O)n(CCC#N)c3n2)c1 |  | -12% (inactive)
OC[C@H]1NC[C@H](O)[C@@H](O)[C@H]1O |  | 17.1% (inactive)
Cc1cccc(C(=O)O)c1C[C@H]1NCC[C@H]2c3ccccc3N[C@@H]12 |  | 3.69% [at 11.4 µM] (inactive)
COc1ccc(C(=O)n2c(SC)nc3cc4c(cc32)OCCO4)cc1 | 10 µM (active) | 
c1ccc2c(Nc3ccncc3)nc(-c3ccoc3)nc2c1 | 20 µM (active) | 
CCN1CCCC1CNC(=O)CCNC(=O)c1cc(OC)c(OC)c(OC)c1 (centres undefined) |  | 1.37% (inactive)
CN1CCc2c(c3ccccc3n2C)C1 |  | 1.73% (inactive)
COc1ccc(-n2c(=O)c(-c3cccs3)nc3cnc(N4CCNCC4)nc32)cc1 |  | -27.6% (inactive)
O=c1c(-c2cc(F)cc(F)c2)nc2cnc(N3CCOCC3)nc2n1-c1ccccc1 |  | -8.88% (inactive)
CN[C@@H]1[C@H](O[C@@H]2O[C@H](CO)[C@@H](N)[C@H](O)[C@@H]2O)O[C@H]2C[C@@H](N)[C@@H](O[C@H]3[C@@H](O)[C@H](O)[C@H](N)C[C@@H]3N)O[C@H]2[C@H]1O |  | -36.8% [at 25.6 µM] (inactive)
COc1ccc(CN(C(=O)Cc2cccs2)C(C(=O)NC2CCCC2)c2ccncc2)cc1 (centres undefined) | 1.78 µM (active) | 
CCNc1ncc2nc(-c3ccccc3)c(=O)n(C)c2n1 |  | -12.8% (inactive)
O=C(Oc1ccc2ccccc2c1Br)N1CCCCCC1 | 1.78 µM (active) | 
N#Cc1c(NC(=O)CCN2C(=O)c3ccccc3C2=O)oc(-c2ccccc2)c1-c1ccccc1 | 3.16 µM (active) | 
COC(=O)c1[nH]c2ccc(Br)cc2c1NC(=O)CN1CCN(C2CCCCC2)CC1 | 15.8 µM (active) | 
O=S(=O)(O)[C@@H](c1ccccc1)[C@@H](O)c1ccccc1 |  | 3.73% [at 11.4 µM] (inactive)
O=c1c(-c2nnc(SCc3ccc(Cl)c(Cl)c3)o2)cccn1Cc1ccccc1 | 1.41 µM (active) | 
COc1ncc2nc(-c3ccccc3)c(=O)n(-c3ccccc3)c2n1 |  | -27.6% (inactive)
Cc1noc(C)c1-c1cc(NCc2ccccc2)ncn1 |  | -41.3% (inactive)

Compound | AC50 | activity, negative = inhibition
O=c1oc2cc(Oc3ccc(C(F)(F)F)cc3[N+](=O)[O-])ccc2c2c1CCCC2 |  | -6.74% (inactive)
COc1ccc(NC(=O)N2CC3(CCN(S(C)(=O)=O)CC3)C2)cc1 |  | -23% (inactive)
Cc1c(-c2ccc(F)cc2)nc(N)c(C#N)c1-c1cccs1 | 4.47 µM (active) | 
N#CCCn1nnc2ccccc21 |  | -23.8% (inactive)
CCCCn1nnnc1SCC(=O)N1CCCC1 | 25.1 µM (active) | 
CC(=O)N[C@@H](CC(=O)O)C(=O)N[C@@H](CCC(=O)O)C(=O)O (Ac-Asp-Glu-OH) | inactive | 
CCOc1c(OC(C)=O)ccc(/C=C2\N=C(SCC)SC2=O)c1[N+](=O)[O-] | 2.82 µM (active) | 
OC[C@@H]1O[C@@H](n2cnc3c(NC4CCCC4)ncnc32)[C@H](O)[C@H]1O |  | -13.1% (inactive)
COc1cccc(Cn2c(=O)c(-c3cccs3)nc3cnc(Nc4cccc(OC)c4)nc32)c1 |  | -9.76% (inactive)
CCOC(=O)C1CCCN(C/C=C/c2ccccc2[N+](=O)[O-])C1 (centres undefined) | 3.98 µM (active) | 
COc1ccccc1OCC(=O)NNC(=O)c1cnccn1 |  | -6.18% (inactive)
O=C(Oc1ccccc1)N1CCC[C@@]2(CCN(c3ncccn3)C2)C1 | 2.51 µM (active) | 
Cc1ccc(O)c(C(=O)c2cc(C#N)c(=O)n(-c3c(C)n(C)n(-c4ccccc4)c3=O)c2)c1 |  | -13.2% (inactive)
CC[C@H](C)[C@@H]1O[C@]2(CC[C@@H]1C)C[C@H]1C[C@H](CC=C(C)[C@@H](O[C@@H]3C[C@H](OC)[C@H](O[C@@H]4C[C@H](OC)[C@H](O)[C@H](C)O4)[C@H](C)O3)[C@@H](C)C=CC=C3CO[C@@H]4[C@@H](O)C(C)=C[C@@H](C(=O)O1)[C@]34O)O2 |  | 33.6% [at 25.6 µM] (inactive)
CN(C)C(=O)/N=N\C(=O)N(C)C |  | -47.9% (inactive)
Cc1ccc(C)c(-c2nn(-c3cc(N4CCN(CCO)CC4)ccc3[N+](=O)[O-])c(=O)c3ccccc23)c1 |  | -101% (inactive)
CCOC(=O)n1c(=O)n(Cc2ccccc2Cl)c2ccccc21 | 0.282 µM (active) | 
O=c1oc(-c2ccco2)nc2c1cnn2-c1ccccc1 | 7.08 µM (active) | 
O=C(O)c1nn(-c2ccccc2-c2n[nH]c(=O)[nH]c2=O)c(=O)[nH]c1=O |  | 20.9% [at 11.4 µM] (inactive)
COc1ccccc1CNc1nc(-c2ccc3c(c2)OCO3)nc2ccccc12 | 3.16 µM (active) | 
C/C(CCC(=O)OC[C@@H]1O[C@H](C#Cc2ccccc2)C=C[C@@H]1Oc1ccc(C)cc1)=N/OC[C@@H](C)[C@H](OCc1ccccc1)C(C)C |  | -30.1% [at 11.4 µM] (inactive)
CCO/C([O-])=N/c1c[n+](N2CCOCC2)no1 |  | -25.7% [at 25.6 µM] (inactive)
Cc1nnc(-c2cccc(Br)c2)c2cn(-c3ccccc3Cl)nc12 | 1.78 µM (active) | 

Compound | AC50 | activity, negative = inhibition
Cc1ccc(-n2nc(C)c3c2OC(N)=C(C#N)C3c2ccco2)cc1 (centres undefined) | 8.91 µM (active) | 
C[C@@H](C(=O)Nc1ccc2ccccc2c1)[C@@H]1C[C@@]1(C)[C@@H](NC(=O)c1ccncc1Cl)c1ccccc1 |  | -38.4% (inactive)
Nc1nc(SC/C=C\c2ccccc2)c2[nH]cnc2n1 | 1.58 µM (active) | 
CCS(=O)(=O)N1CCC(C(=O)NCC2CCCO2)CC1 (centres undefined) |  | -8.97% (inactive)
COc1ccccc1CN1CC2(CCN(C(=O)c3ccncc3)CC2)C1 |  | -42.2% (inactive)
O=C(O)Cc1c(O)ccc2ccccc12 |  | 33.5% [at 11.4 µM] (inactive)
Nc1nc(-c2cc(-c3cccc4ccccc34)nc(N)n2)cc(-c2cccc3ccccc23)n1 |  | 11.9% [at 11.4 µM] (inactive)
N#Cc1ccccc1-c1ccc2ncnc(NCCN3CCOCC3)c2c1 |  | -23.4% (inactive)
Cc1nc2c(O)cccc2c(=O)[nH]1 | 0.398 µM (active) | 
Cc1nc2cnc(Nc3ccccc3)nc2n(CCc2ccccc2)c1=O |  | -11.4% (inactive)
O[C@H](CN1CCN(c2cccc(Cl)c2)CC1)C(c1ccccc1)c1ccccc1 |  | -35.5% (inactive)
COc1ccc(OC)c(NC(=O)C(CC(=O)O)NCc2ccco2)c1 (centres undefined) |  | -7.23% (inactive)
CN(Cc1ccccc1)c1nc(-c2ccc([N+](=O)[O-])cc2)nc2ccccc12 |  | -10.7% (inactive)
CSCC[C@@H]1NC(=O)C/C=C\[C@@H](C)COC(=O)[C@H](C)COC1=O |  | -10.8% [at 11.4 µM] (inactive)
CC(C)c1ccc(N2C(=O)CC(Sc3nc4ccccc4o3)C2=O)cc1 (centres undefined) | 1.78 µM (active) | 
CCOc1ccc(NCc2nnc(SCc3ccccc3Cl)n2-c2ccccc2)cc1 | 2 µM (active) | 
CCn1cc(C(=O)O)c(=O)c2cc3c(cc21)OCO3 |  | 26.5% (inactive)
COc1ccc(-n2c(=O)c(-c3cc(F)cc(F)c3)nc3cnc(N4CCNCC4)nc32)cc1 | inactive | 
O=C(COc1ccc(/C=N/NC(=O)c2ccccc2)cc1)Nc1ccc([N+](=O)[O-])cc1 |  | 47% (inactive)
COc1ccc([N+](=O)[O-])cc1N(CC(O)CN(CC(C)C)CC(C)C)S(=O)(=O)c1ccccc1 (centres undefined) | 6.31 µM (active) | 
C/C(=N\NC(=S)Nc1ccc(F)cc1)C1CC1 | 0.562 µM (active) | 
COC(=O)c1c(C)oc2ccc(N(C(=O)c3ccncc3)S(=O)(=O)c3ccccc3)cc12 | 0.631 µM (active) | 
O=C(NCCc1ccc(Cl)cc1)Nc1cccc(Cl)c1 | 0.891 µM (active) | 

Compound | AC50 | activity, negative = inhibition
O=C(CSc1nnc2sc3ccccc3n12)NCc1ccco1 | 10 µM (active) | 
Cc1cnc(NC(=O)CCCc2nc3ccccc3s2)s1 | 7.94 µM (active) | 
O=C(c1ccco1)N1CCC2(CC1)CN(Cc1cc(C(F)(F)F)cc(C(F)(F)F)c1)C2 |  | -26.9% (inactive)
CNc1ncnc2c1ncn2[C@@H]1O[C@@H](CO)[C@H](O)[C@@H]1O |  | 1.57% (inactive)
COc1cc(C)c(Br)cc1S(=O)(=O)NCc1ccccc1 | 4.47 µM (active) | 
c1csc(CNc2ncncc2-c2ccoc2)c1 | 15.8 µM (active) | 
CCCCCCCCCCCCCCCC[N+](C)(C)CCN(Cc1ccc(OC)cc1)c1ncccn1 |  | -43.8% [at 25.6 µM] (inactive)
O=C(Cn1cc(C(=O)c2ccco2)c2ccccc21)NCc1ccco1 | 2.24 µM (active) | 
N#Cc1cccc(-c2nc(Nc3ccncc3)c3ccccc3n2)c1 |  | -18.2% (inactive)
O=C(CCNC(=O)Cn1cnc2ccccc2c1=O)NCC1COc2ccccc2O1 (centres undefined) | 28.2 µM (active) | 
CC(C)CCNC(=O)C12CN(Cc3ccccc3)CC1C(c1cccc([N+](=O)[O-])c1)=NO2 (centres undefined) | 3.55 µM (active) | 
S=C1N[C@H](c2ccccc2)N[C@H](c2ccccc2)S1 | 3.98 µM (active) | 
Cc1cccc(Cc2c(C)nc3nc(SCC(=O)NCc4ccco4)nn3c2C)c1 | 5.01 µM (active) | 
Nc1c(C(=O)NCc2ccccc2)sc2nc3c(cc12)C(=O)CCC3 |  | -22.7% (inactive)
CN1CCN(c2ccc([N+](=O)[O-])cc2S(=O)(=O)N2CCOCC2)CC1 |  | 6.03% (inactive)
COC(=O)C/C=C\[C@@H](C)[C@@H](/C=N\OC[C@@H](O)[C@H]1O[C@H]2OC(C)(C)O[C@H]2[C@@H]1O)OC |  | -19.4% [at 11.4 µM] (inactive)
Cc1ccccc1C(=O)NC(C)c1ccc2c(c1)CCCC2 (centres undefined) | 2.82 µM (active) | 
CC1CCCC(C)N1CCNC(=O)Cn1nc(-c2ccccc2)ccc1=O (centres undefined) |  | -25.2% (inactive)
C=CCSC1=Nc2sccc2C2=NC(=O)CN12 | 7.94 µM (active) | 
CCOC(=O)C1=C(O)C(=O)N(Cc2ccccc2)C1 | 15.8 µM (active) | 
